Results: PubChem BioAssay (NCI)
About 83,000 compounds went through this panel and 20% of them were active in at least one assay; those are over-represented in the sample as a whole.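 For each line, cells grew in 96-well plates with the test compound present at a single concentration for 48 hours.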 A number with no mark means an inactive call. Calls of active or inactive are those of the source. How the source made its calls: active means growth percent below 10; inactive means the rest.

Tested on: SK-MEL-2 melanoma
Assay: NCI-60 one-dose screen, 48 h (100 = growth as untreated, 0 = no growth, -100 = all killed)
Settings: 10 µM unless noted

Row | SMILES | growth
1 | O=C(c1ccccc1)C1OC1C(=O)c1ccccc1 (stereo not drawn) | 34%
2 | CC(C)=CC[C@@H]1CC2(CC=C(C)C)C(=O)C(OC3(C(=O)c4ccccc4)C(=O)C4(CC=C(C)C)C[C@@H](CC=C(C)C)C(C)(C)C(CC=C(C)C)(C4=O)C3=O)(C(=O)c3ccccc3)C(=O)C(CC=C(C)C)(C2=O)C1(C)C (stereo partly drawn) | -46.8% (active)
3 | CCCCc1nc(Cl)c(C2CC(c3ccc(S(N)(=O)=O)cc3)=NN2c2ccc(C#N)cc2)[nH]1 (stereo not drawn) | 91%
4 | COc1cc(Cl)cc(-c2nn(C(=O)NCCN3CCOCC3)cc2-c2ccncc2)c1 | 78.3%
5 | O=[N+]([O-])c1ccc(N=Nc2c(NNc3ccc([N+](=O)[O-])cn3)cc(S(=O)(=O)O)c3ccccc23)nc1 | 108%
6 | NC(=S)N1N=C(c2ccc(Cl)cc2)CC1c1cc2ccccc2[nH]c1=O (stereo not drawn) | 103%
7 | NC(=O)N/N=C\c1ccc([N+](=O)[O-])o1 | 114%
8 | Cc1cc(N)cc(C)c1-c1c(Br)cc(N)cc1Br | 26.6%
9 | O=C1CCCN1C1CCN2CCCc3cccc1c32 (stereo not drawn) | 102%
10 | CCCCCCCCCCCCCCCC1=NCCN1 | 96%
11 | C=CCCCCOc1cccc(/C=C2\N=C3SCCCN3C2=O)c1 | 91.3%
12 | CC(CN1CCN(CC(C)Nc2ccnc3cc(Cl)ccc23)CC1)Nc1ccnc2cc(Cl)ccc12 (stereo not drawn) | -37.9% (active)
13 | CCN1CCN(Cc2ccc(NC(=O)Nc3ccc(-n4ccc5c(NC(=O)c6ccccc6)nccc54)cc3)cc2C(F)(F)F)CC1 | -31.5% (active)
14 | N/C(=N\OC(=O)c1ccccc1)C(Cc1ccccc1)C(=O)NOC(=O)c1ccccc1 (stereo not drawn) | 89.7%
15 | C=CCN(CC#N)CC=C | 117%
16 | CCSc1cnnc2ccccc12 | 115%
17 | CCN1C(=O)N(CC)C2C1NN=c1s/c(=C\c3ccc(Br)cc3)c(=O)n12 (stereo not drawn) | 24.8%
18 | OC(COCc1ccccc1)COCc1ccccc1 | 111%
19 | N#CCCn1cnc2c(N)ncnc21 | 106%

Row | SMILES | growth
20 | CCOC(=O)Nc1ccc2nc(Sc3ccc(Cl)cc3)sc2c1 | 46.8%
21 | O=C(O)CSc1ccc(NCc2oc(CO)cc(=O)c2O)cc1 | 119%
22 | COc1cccc(N2CCN(c3ncnc4cc[nH]c34)CC2)c1 | 64.7%
23 | CCCCc1nc(Cl)c(C2CC(c3ccc(S(N)(=O)=O)cc3)=NN2c2cc(Cl)cc(Cl)c2)[nH]1 (stereo not drawn) | 47.2%
24 | CS(=O)(=O)c1ccc(Cl)c([N+](=O)[O-])c1 | 99.8%
25 | CC(C)CC(=O)C(CCc1ccccn1)C(C)C (stereo not drawn) | 103%
26 | CC(C)c1ccc(-c2cnc3nonc3n2)cc1 | 76.4%
27 | Cc1ccc(Nc2cc(Cl)c([N+](=O)[O-])cc2[N+](=O)[O-])cc1 | 28.3%
28 | COc1cc2c(=O)n(CCCN(C)C)c3c4cc[nH]c4ncc3c2cc1OC | 71.5%
29 | COc1cc(C2CC(c3ccc(C)cc3)=NN2C=O)ccc1Oc1nc2c(c(=O)n(C)c(=O)n2C)n1C (stereo not drawn) | 121%
30 | CC(C)CCSc1nc(-c2ccc(F)cc2)c(C#N)c(N2CCCCC2)n1 | 85.7%
31 | FC(F)(F)c1nn[nH]n1 | 112%
32 | CCN(CC)CCNC(=O)n1cc(-c2ccncc2)c(-c2cc(Cl)cc(OC)c2)n1 | 92.3%
33 | CS(=O)(=O)c1ccc(C(=O)Nc2ccc(Cl)c(-c3ccccn3)c2)c(Cl)c1 | -6.37% (active)
34 | CCOC(=O)c1cc(N)nc2ccccc12 | 99.9%
35 | CCCCCCCOc1cccc(/C=C2\N=C3SCCCN3C2=O)c1 | 95.5%
36 | Cn1cnc([N+](=O)[O-])c1S(=O)(=O)Oc1ccccc1 | 98.2%
37 | Cc1c(C(=O)CCl)c(=O)n(-c2ccccc2)n1C | 71.4%
38 | CCN(CC)c1cc(C)c(Cc2c(OC)ccc3ccccc23)cc1C | 94.4%
